Assay results: the supplement of paper PMC12024424

Experiments:
[1] = test system: Staphylococcus aureus Sa2 (MRSA, cystic fibrosis isolate); test: growth reduction vs untreated control (OD550); higher = stronger antibacterial activity; conditions: 0.1 mM; 24 h
Procedure: (§1)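 Single-dose screen of the MedChem Express Drug Repurposing Library (0.1 mM, 1% DMSO) against planktonic MRSA S. aureus Sa2 (CF isolate) in TSB in 96-well plates, 37 °C aerobic, 24 h. Assays were run in triplicate and repeated twice.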

[2] = test system: Staphylococcus aureus Sa2 (MRSA, cystic fibrosis isolate); test: growth reduction vs untreated control (viable cell count); higher = stronger antibacterial activity; extreme values may be limits of the assay; conditions: 0.1 mM; 24 h
Procedure: as §1

SMILES	growth reduction [1]	growth reduction [2]
Cc1c(Cl)cccc1Nc1ccccc1C(=O)O [Tolfenamic Acid]	100%	99%
COCCN1CCC(N(Cc2ccc(-c3ccc(C(F)(F)F)cc3)cc2)C(=O)Cn2c(SCc3cccc(F)c3F)cc(=O)c3ccccc32)CC1 [Rilapladib]	100%	100%
CC1(S(=O)(=O)O)CC(=O)c2ccccc2C1=O (configuration not stated) [Menadione bisulfite (sodium)]	99.5%	100%
O=c1nc(OC[C@@H]2COCCO2)cc2n1CCc1cc(C#CC3CC3)ccc1-2	96.2%	93%
CN(C)CCOc1ccc(/C(=C(/CCCl)c2ccccc2)c2ccccc2)cc1 [Toremifene (citrate)]	100%	100%
CC1(C)CCC(C)(C)c2cc(Cn3cccn3)c(/C=C/c3ccc(C(=O)O)cc3)cc21 [Palovarotene]	100%	100%
CC(C)OC(=O)CCC/C=C\C[C@@H]1[C@@H](/C=C/[C@@H](O)COc2cccc(C(F)(F)F)c2)[C@H](O)C[C@@H]1O [Travoprost]	100%	100%
COC(=O)C1=C(C)NC(C)=C(C(=O)OC(C)C)C1c1cccc2nonc12 (configuration not stated) [Isradipine]	100%	100%
O=c1[nH]c(=O)n([C@H]2C[C@H](O)[C@@H](CO)O2)cc1F [Floxuridine]	100%	100%
Clc1ccc(C(Cn2ccnc2)OCc2ccc(Sc3ccccc3)cc2)c(Cl)c1 (configuration not stated) [Fenticonazole (Nitrate)]	100%	100%
Cc1ccc(C(=O)Nc2ccc(CN3CCN(C)CC3)c(C(F)(F)F)c2)cc1C#Cc1cnc2[nH]ncc2c1	100%	100%
